Out of some 200,000 compounds screened, about 5,100 (2.5%) were called active. This is one part of a sample in which actives are shown more often than they occur.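 The calls were made as follows: active = activation above the screen-wide mean activation plus 3 SD (cut at about 130% in these data); inactive = the rest.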

The experiment is described as follows: potentiators of IFN-gamma driven STAT1 reporter – cell-based, HTS, luciferase reporter, primary screen (AID 932).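 Also: raw ratio to IFN-gamma control signal so 100% means no change and 0% no light.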 To be noted: NIH 3T3 STAT1-luciferase reporter, luminescence, at 5.5 µM, active compounds read high, 100% = IFN-gamma alone, no compound.
Turning to `O=C(Cc1nn[nH]n1)NCCC1=CCCCC1`, the activation (% of control) is 94.3% (inactive).
With `O=C(Nc1nc2ccc(S(=O)(=O)N3CCCC3)cc2s1)C1CCCO1` (centres undefined) the figure was 95.5% (inactive); with `Cc1ccc(-n2[nH]c(C)c(/C=N/NC(=O)c3cccc([N+](=O)[O-])c3)c2=O)cc1C`, 101% (inactive).
Turning to `CC1(C)CC(N(Cc2ccccc2)C(=O)Cc2ccccc2)CCO1` (centres undefined), the activation (% of control) is 89.7% (inactive).
As to `CNC(=S)N/N=C/c1ccc(OCc2ccccc2)c(Br)c1`, the activation (% of control) is 119% (inactive).
Regarding `Cc1cccc(N=Nc2c(C)[nH]n(-c3ccccc3)c2=O)c1`, the activation (% of control) was 112% (inactive).
Under `CN1CCCC(OC(=O)COc2ccc(Br)cc2)C1` (centres undefined) stands 101% (inactive).
With `CC(=O)Nc1cccc(-c2cnc3ccccc3n2)c1` the figure was 159% (active); with `CS(=O)(=O)n1nc(-c2ccccc2)nc1NCc1ccco1`, 102% (inactive); with `O=C(Cc1cccc2ccccc12)Nc1ccc2oc(-c3ccccc3)nc2c1`, 102% (inactive).
`Cc1ccc2nc(-c3ccc(NC(=O)c4cccnc4)cc3)oc2c1`: the activation (% of control) is 93.8% (inactive).
Under `CC(=O)COc1ccc2c(-c3ccccc3)cc(=O)oc2c1` stands 109% (inactive).
Under `COc1cc(OC)cc(-c2nnc(SCC(=O)Nc3ccc(C(=O)O)cc3)s2)c1` stands 92.8% (inactive); under `Oc1ccc(-c2csc(Nc3cccnc3)n2)cc1`, 110% (inactive); under `CN(C)c1ccnc2sc3c(=O)n(Cc4ccccc4)cnc3c12`, 78.3% (inactive).
Under `COc1ccc(-c2csc(NC(=O)COC(=O)Cc3ccc(Cl)cc3Cl)n2)cc1` stands 112% (inactive); under `COc1ccc(Br)cc1CN(C)CC(=O)Nc1cc(Cl)cc(Cl)c1`, 105% (inactive).
Turning to `O=C(O)Cc1ccc(NC(=O)c2cccs2)cc1`, the activation (% of control) was 89.8% (inactive).
Take `COc1cccc(C(=O)Nc2cc3c(cc2Br)OCCCO3)c1`: the activation (% of control) is 141% (active).
With `O=c1cc(CO)oc(C(Nc2cccc(C(F)(F)F)c2)c2ccccn2)c1O` (centres undefined) the figure was 99.4% (inactive).
With `CCOC(=O)C1=C(CC)OC(N)=C(C#N)C1c1ccc(F)cc1F` (centres undefined) the figure was 76.9% (inactive); with `Cc1ccc(NC(=O)c2oc3ccccc3c2C)c([N+](=O)[O-])c1`, 100% (inactive); with `Cn1ncc(N2CCN(S(=O)(=O)c3ccc(Br)cc3)CC2)c(Cl)c1=O`, 110% (inactive).
With `Cc1ccccc1Nc1nc(N)nc(CSc2nnc3ccccn23)n1` the figure was 120% (inactive); with `O=C(Nc1nc(-c2cccnc2)cs1)c1ccccc1F`, 141% (active); with `COc1cc(C(=O)OCc2ccc([N+](=O)[O-])cc2)cc(OC)c1OC`, 104% (inactive).
For the compound `CCn1cc(CN2CCCC(CNS(=O)(=O)Cc3ccccc3)C2)cn1` (centres undefined), the activation (% of control) is 89.7% (inactive).
Regarding `C/C(=N\NC(=O)OC(C)(C)C)c1ccc[nH]1`, the activation (% of control) is 130% (active).
Under `O=C(Oc1ccc([N+](=O)[O-])cc1)c1ccc2ccccc2n1` stands 94.7% (inactive).
With `N#Cc1cccc(Nc2c3c(nc4ccccc24)CCCC3)c1` the figure was 85.5% (inactive); with `CC(C)COC(=O)c1ccc(NC(=O)C2C3C=CC(C3)C2C(=O)O)cc1` (centres undefined), 138% (active).
Under `c1ccc(CSc2nnc(-c3ccco3)c(-c3ccco3)n2)cc1` stands 97.8% (inactive); under `COc1cccc(CC2(CO)CCN(Cc3cnc(-c4cccc(C)c4)nc3)CC2)c1`, 99.5% (inactive); under `c1ccc(CN2CCC(N=C3NN=C(c4ccc5c(c4)OCCO5)CS3)CC2)cc1`, 114% (inactive).
As to `O=C(O)/C=C\C(=O)Nc1ccc(OCc2ccccc2)cc1`, the activation (% of control) is 120% (inactive).
Take `C=CCn1c(SCC(N)=O)nnc1-c1cc2c(s1)CCC(CC)C2` (centres undefined): the activation (% of control) is 121% (inactive).
Under `Cc1cccc(NC(=O)c2ccccc2NC(=O)C(C)(C)C)n1` stands 95.8% (inactive); under `COc1ccc(-c2csc(Nc3ccccn3)n2)cc1`, 110% (inactive); under `CCn1ncc(CNC(=O)C2(C)CC2(Br)Br)c1C` (centres undefined), 90% (inactive).
Under `O=C(Nc1ccccc1Cl)/C(Cl)=C(\Cl)S(=O)c1ccccc1` (centres undefined) stands 201% (active); under `Cc1nc2sc(C(=O)c3ccccc3)c(N)c2c2c1CCCC2`, 113% (inactive).
Under `COc1ccc2nc(NC(=O)[C@@H]3CCCN3C(=O)c3cccs3)sc2c1` stands 103% (inactive).
For the compound `CC(/C=N/NC(=O)c1cc(-c2ccc3ccccc3c2)n[nH]1)=C\c1ccco1`, the activation (% of control) is 131% (active).
Take `NS(=O)(=O)c1ccc(NC(=S)Nc2ccc(Br)c(Cl)c2)cc1`: the activation (% of control) was 94.5% (inactive).
Under `CCN1CC(CN(C)Cc2nc(-c3ccc(Cl)cc3)no2)CC1=O` (centres undefined) stands 96.3% (inactive); under `COc1ccc(-n2ncc3c(N4CCc5ccccc54)ncnc32)cc1`, 137% (active); under `Cc1occc1C(=O)N1CCCc2ccccc21`, 104% (inactive).
Under `CC(=O)c1cnc(SCC(=O)O)nc1C` stands 108% (inactive); under `NC(=O)c1ccc(CN2CCC(Cc3ccccc3)CC2)cc1`, 98.6% (inactive).
Under `Cc1ccc(-n2c(C)cc(C(=O)CSc3nnc4ccccn34)c2C)cc1` stands 150% (active); under `O=C(COC(=O)CC1CC2CCC1C2)NC(=O)NC1CCCC1` (centres undefined), 101% (inactive).
Turning to `Cc1c(Cl)cnc(NC(=O)COC(=O)c2ccc(S(=O)(=O)NCc3ccco3)cc2)c1Cl`, the activation (% of control) was 101% (inactive).
In the case of `COc1cccc(/C(C)=N/Nc2ncc(Cl)cc2Cl)c1`, the activation (% of control) is 126% (inactive).
With `CC(C)(C)C(=O)CSc1nc2ccccc2o1` the figure was 150% (active); with `Cc1cccc(C)c1NC(=O)C1CCCN1C(=O)OC(C)(C)C` (centres undefined), 104% (inactive); with `Cc1nc(N2CCOCC2)nc2c1CCCC2`, 98.4% (inactive).
With `O=C(Cn1c(-c2cncs2)nc2ccccc21)NC1CCCC1` the figure was 103% (inactive); with `N#C/C(=C/c1cccc([N+](=O)[O-])c1)c1nnc2n1CCCCC2`, 100% (inactive).
With `CCOC(=O)N1CCC(NC(=O)c2ccc3nc(N4CCOCC4)sc3c2)CC1` the figure was 102% (inactive); with `Cc1ccc(C(=O)NNC(=O)c2cccs2)cc1`, 130% (active); with `CC(NC(=O)Nc1ccccc1)C(c1cccs1)N1CCN(c2ccccc2)CC1` (centres undefined), 87% (inactive).
On to `CN(C(=O)c1ccno1)c1nnc(-c2cccnc2)s1`, for which the activation (% of control) is 102% (inactive).
Consider `CCCOc1ccc(NC(=O)C2OC3OC(C)(C)OC3C3OC(C)(C)OC23)cc1` (centres undefined), for which the activation (% of control) is 95.5% (inactive).
On to `Cc1ccc(NC(=O)c2cccs2)cc1S(=O)(=O)N(C)C`, for which the activation (% of control) was 101% (inactive).
